The panel holds about 83,000 compounds, 20% with a hit somewhere; the sample as a whole holds those more often.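 Activity criterion: percent growth below 10, measured after cells in 96-well plates were exposed to a single compound concentration for 48 hours.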 Values without a mark were called inactive. Activity calls are given as the source filed them.
Legend:
Experiment in all cases: NCI-60 one-dose screen, 48 h (100 = growth as untreated, 0 = no growth, -100 = all killed)
Conditions in all cases: 10 µM unless noted
SK-MEL-2 melanoma = system: SK-MEL-2 melanoma
EKVX NSCLC = system: EKVX NSCLC
SN12C renal = system: SN12C renal
UO-31 renal = system: UO-31 renal
TK-10 renal = system: TK-10 renal
ACHN renal = system: ACHN renal
A498 renal = system: A498 renal
CCRF-CEM leukemia = system: CCRF-CEM leukemia
MOLT-4 leukemia = system: MOLT-4 leukemia
SR leukemia = system: SR leukemia
RPMI-8226 leukemia = system: RPMI-8226 leukemia
OVCAR-8 ovarian = system: OVCAR-8 ovarian
OVCAR-5 ovarian = system: OVCAR-5 ovarian
OVCAR-4 ovarian = system: OVCAR-4 ovarian
SK-OV-3 ovarian = system: SK-OV-3 ovarian
IGROV1 ovarian = system: IGROV1 ovarian
OVCAR-3 ovarian = system: OVCAR-3 ovarian
HS 578T breast = system: HS 578T breast
NCI/ADR-RES ovarian = system: NCI/ADR-RES ovarian
CAKI-1 renal = system: CAKI-1 renal

SMILES	growth (SK-MEL-2 melanoma)	growth (EKVX NSCLC)	growth (SN12C renal)	growth (UO-31 renal)	growth (TK-10 renal)	growth (ACHN renal)	growth (A498 renal)	growth (CCRF-CEM leukemia)	growth (MOLT-4 leukemia)	growth (SR leukemia)	growth (RPMI-8226 leukemia)	growth (OVCAR-8 ovarian)	growth (OVCAR-5 ovarian)	growth (OVCAR-4 ovarian)	growth (SK-OV-3 ovarian)	growth (IGROV1 ovarian)	growth (OVCAR-3 ovarian)	growth (HS 578T breast)	growth (NCI/ADR-RES ovarian)	growth (CAKI-1 renal)
Cc1c(Cl)cccc1S(=O)(=O)Nc1ccc2c(c1)C(=O)N(C1CCC(=O)NC1=O)C2=O (centres undefined)	107%	91.2%	89.4%	44%	75.2%	108%	91.1%	25.5%	3.6% (active)	97.1%	84.5%	47.8%	97.3%	69.1%	106%	64.1%	105%	67.3%	73.3%	–
CC/C(=C/c1cc(OC)ccc1O)c1ccc2cc(OC)ccc2[o+]1	71.8%	76.3%	73.9%	68.7%	116%	58.5%	29.5%	39.3%	53.4%	18.3%	79.4%	87.1%	82.8%	89.8%	60.2%	55.1%	20.7%	63.4%	33.5%	–
CS(=O)(=O)Nc1cc(-c2ccc3ncc(C#N)c(NCc4cccc(F)c4)c3c2)cnc1Cl	-63.4% (active)	-7.05% (active)	15.4%	2.87% (active)	-11% (active)	10.1%	–	15.1%	-10.6% (active)	2.9% (active)	-24.2% (active)	7.95% (active)	16.4%	–	-18.2% (active)	-42.5% (active)	2.49% (active)	-24.8% (active)	23.4%	4.52% (active)
C=C(C)[C@@H]1CC[C@]2(C(=O)NCCCCCN(CCC#N)CCC#N)CC[C@]3(C)[C@H](CC[C@@H]4[C@@]5(C)CCC(=O)C(C)(C)[C@@H]5CC[C@]43C)[C@@H]12	106%	75.2%	89.3%	71.6%	74.7%	98.7%	–	–	92%	80.4%	79.7%	106%	96.2%	86%	118%	97.6%	111%	103%	108%	61.1%
Cn1ccnc1C(=O)/C=C/c1ccc(CNC(=O)c2ccc(S(F)(F)(F)(F)F)cc2)cc1	92.9%	40%	25.6%	34.7%	91.1%	49.8%	–	2.63% (active)	0.864% (active)	–	-10.9% (active)	26.4%	22.4%	35.6%	66.8%	16.7%	16.8%	23%	12.2%	47%
CC(C)(C)c1ccc(CC(=O)Nc2sc3c(c2C(N)=O)CCC(=O)C3)cc1	-5.02% (active)	10.8%	6.98% (active)	-87.5% (active)	16.6%	-90.8% (active)	–	10.8%	–	–	-20.7% (active)	11.1%	7% (active)	-32.2% (active)	9.81% (active)	8.85% (active)	-36% (active)	33.6%	3.51% (active)	-56.2% (active)
O=C(CSc1nnc(-c2ccc(Cl)cc2)n1-c1ccccc1)Nc1cccc(Cl)c1	101%	62.3%	25.4%	12.6%	75.1%	9.9% (active)	–	78.3%	85.6%	21.4%	34.5%	62.4%	71.7%	-5.99% (active)	126%	46.7%	82%	54.4%	50.4%	64.9%
C#CCOc1ccc(/C=N\Nc2nc(-c3ccc(C)cc3)cs2)cc1OC	96.1%	65.3%	89.2%	78.3%	166%	103%	–	90.4%	79.5%	83.2%	68.3%	–	96.8%	76.8%	87.6%	92.3%	99.3%	111%	96.2%	115%
CCN(CC)c1ccc2c(c1)Oc1nc(N)c(C#N)c(N)c1C2Sc1ccc(F)cc1 (centres undefined)	-61.3% (active)	-85.8% (active)	-77.8% (active)	-99.5% (active)	-33.6% (active)	-91% (active)	–	-23% (active)	-12.8% (active)	-9.13% (active)	-25.7% (active)	-31.1% (active)	-92.5% (active)	-29.3% (active)	-7.03% (active)	-77.9% (active)	-69.4% (active)	-4.5% (active)	-9.25% (active)	-81.9% (active)
O=C(CN1CCN(c2cc(=O)n(-c3ccccc3)c3ccccc23)CC1)Nc1ccc(F)cc1	87.9%	48.7%	77.7%	40.6%	73.1%	65.4%	–	–	44.4%	–	61.5%	71.2%	101%	22.7%	78.6%	60.1%	71.8%	88.7%	64.3%	63.7%
CC(=O)c1cc(C(=O)c2ccc(Br)cc2)n2cc(C)cc(C)c12	102%	71.7%	90.8%	84.8%	103%	98.9%	76.8%	97%	87%	77.1%	62.9%	98.9%	89.8%	93.4%	94.9%	85.6%	112%	95.9%	86.3%	–
Cn1ccnc1C(=O)/C=C/c1ccc(NC(=O)c2ccc(F)cc2)cc1	106%	42.1%	25%	42.3%	89.5%	37.6%	–	7.06% (active)	16.6%	8.3% (active)	10.6%	65%	41.2%	–	67.2%	34.7%	17.9%	54.4%	27.5%	41.4%
COc1c(N2CC3CCCNC3C2)c(F)cc2c(=O)c(C(=O)N/N=C/c3ccc(F)cc3)cn(C3CC3)c12 (centres undefined)	100%	90%	88.4%	80.7%	101%	104%	59.9%	63.8%	63.1%	-24.6% (active)	60.2%	91.7%	95.6%	90.5%	110%	97.9%	92.9%	94.4%	89.4%	–
N#Cc1cccc(CN2CCC3=C(C2)C(=O)N(Cc2ccc(Cl)cc2)C2=NCCCN23)c1	26.4%	29%	22.1%	37.4%	60.4%	38.4%	15.4%	37.1%	48.3%	27.6%	18.7%	21.5%	38.7%	20.8%	35.9%	48.2%	23.3%	50.5%	13.4%	–
Cc1occc1-c1nc2s/c(=C/c3ccc(-c4cc(C(F)(F)F)ccc4Cl)o3)c(=O)n2n1	109%	100%	98.4%	87.4%	114%	102%	–	117%	113%	101%	99.5%	103%	105%	102%	110%	103%	–	98.1%	109%	89.2%
NS(=O)(=O)c1ccc(Nc2nc(N/N=C/c3c[nH]c4ccccc34)nc(Nc3ccccc3)n2)cc1	67.3%	67.4%	40.2%	49.2%	94.7%	81.2%	–	12.9%	19.9%	12.1%	-5.69% (active)	37.8%	87.8%	59.7%	90.8%	33.9%	26.7%	42.2%	93.5%	53.9%

Reference: PubChem BioAssay (NCI)
